In the library only some 1.9% were active in any assay of this set; here they are far more common.
S1P3 antagonist – S1P3 receptor antagonists, primary screen, cell-based; Sphingosine 1-phosphate receptor 3 (Homo sapiens), Q99500; CHO S1P3 NFAT-BLA reporter, FRET fluorescence, antagonist mode; inhibition, % at 4.98 µM; 170,000 tested, 0.27% active; AID 485, 2006;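 active means inhibition above the plate cutoff, the mean inhibition of test wells on that plate plus 3 SD, cut at about 28% in these data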;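 further: cells challenged with S1P at its EC80 of 0.8 µM; blue over green emission ratio from cleaved BLA substrate after 4 h stimulation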
EP2 modulator – EP2 receptor modulators, cAMP readout, primary screen, cell-based, HTRF cAMP, PGE2 stimulation; Prostaglandin E2 receptor EP2 subtype (Homo sapiens), P43116; induction, % at 25 µM; EP2-expressing cells, cAMP HTRF FRET, PGE2 co-stimulation; AID 940, 2007; 260,000 tested, 0.83% active;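 active means compounds whose cAMP rise, as percent of the full-agonist control response, exceeds 60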;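 further: rat C6 glioma line stably carrying human EP2 under a CMV promoter; the protocol text gives 20 µM as final concentration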
Target sequence (P43116 whole entry, looked up): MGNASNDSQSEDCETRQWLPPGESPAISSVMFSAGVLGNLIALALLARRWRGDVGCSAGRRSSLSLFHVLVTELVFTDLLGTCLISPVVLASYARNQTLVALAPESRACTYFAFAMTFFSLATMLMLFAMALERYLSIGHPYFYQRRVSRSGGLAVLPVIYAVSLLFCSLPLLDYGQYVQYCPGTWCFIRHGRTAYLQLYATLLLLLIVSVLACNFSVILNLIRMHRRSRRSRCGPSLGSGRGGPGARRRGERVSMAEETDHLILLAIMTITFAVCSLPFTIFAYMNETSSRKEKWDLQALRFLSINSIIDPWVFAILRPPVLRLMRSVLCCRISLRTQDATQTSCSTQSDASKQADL
S1P4 agonist – S1P4 receptor agonists, primary screen, cell-based; Sphingosine 1-phosphate receptor 4 (Homo sapiens), O95977; S1P4-expressing cell line, agonist reporter assay; activation, % at 4.98 µM; 220,000 tested, 0.35% active; AID 1509, 2009; in the data active means activation above about 11%
Target sequence (O95977 whole entry, looked up): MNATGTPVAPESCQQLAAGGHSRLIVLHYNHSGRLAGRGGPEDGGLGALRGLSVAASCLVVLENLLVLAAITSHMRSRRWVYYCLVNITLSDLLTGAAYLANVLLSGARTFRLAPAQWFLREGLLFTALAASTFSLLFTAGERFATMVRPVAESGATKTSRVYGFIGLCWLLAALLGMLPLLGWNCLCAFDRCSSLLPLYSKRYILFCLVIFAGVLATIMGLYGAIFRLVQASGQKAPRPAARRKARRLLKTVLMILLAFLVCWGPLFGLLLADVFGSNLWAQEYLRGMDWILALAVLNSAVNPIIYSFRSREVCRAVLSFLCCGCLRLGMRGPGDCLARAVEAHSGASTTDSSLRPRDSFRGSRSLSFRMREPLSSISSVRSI
S1P4 antag – S1P4 receptor antagonists, primary screen, cell-based | Sphingosine 1-phosphate receptor 4 (Homo sapiens), O95977 | 220,000 tested, 0.26% active | S1P4-expressing cells, antagonist mode, reporter read-out | inhibition, % at 4.98 µM | AID 1510, 2009; in the data active means inhibition above about 29%
PGE2 EP2 inh – human EP2 receptor antagonists, primary screen, TR-FRET cAMP, C6 glioma cells. Prostaglandin E2 receptor EP2 subtype (Homo sapiens), P43116. 260,000 tested, 0.52% active. AID 1422, 2008. inhibition, % at 25 µM. C6 glioma cells expressing human EP2; cells stimulated with saturating PGE2;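 active means percent inhibition above 40 after rounding to a whole number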;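 further: rat C6 glioma host cells with rolipram phosphodiesterase inhibitor present; the protocol text gives 20 µM as final concentration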
S1P4 antag conf – S1P4 receptor antagonists, human, confirmation, cell-based; shares compounds with S1P4 antag; S1P4-expressing cell line, antagonist mode, reporter read-out; inhibition, % at 4.98 µM; 520 tested, 71% active; AID 1524, 2009; in the data active means inhibition above about 30%
S1P1 antagonist – S1P1 receptor antagonists, human, counter-screen for S1P4 antagonist project, cell-based | cell-based S1P1 antagonist counterscreen, inhibition | inhibition, % at 4.98 µM | AID 1564, 2009 | 520 tested, 37% active | shares compounds with S1P4 antag; in the data active means inhibition above about 40%;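 further: receptor stimulated with S1P near its EC80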
Of the large screens only hits and unclear results are named; the others gave an inactive call (follow-up assays come after a bar, where shown).

Oc1ccccc1C1CC(c2cccs2)=NC(c2ccc(Cl)cc2)N1 (centres undefined)	S1P4 antag 46 | S1P4 antag conf inactive | S1P1 antagonist inactive
CC(C)C(OC(=O)CN1C(=O)COc2ccccc21)C(=O)NC1CCCC1 (centres undefined)	none
O=C(/C=C/c1ccc(Br)cc1)c1ccco1	S1P4 antag 54 | S1P4 antag conf 81 | S1P1 antagonist inactive
CN(NC(=O)Nc1ccc(Cl)cc1)c1c(Cl)c(Cl)nn1C	S1P4 antag 53 | S1P4 antag conf 47 | S1P1 antagonist inactive
O=C(NCc1ccco1)c1ccccc1-c1nc(-c2ccccc2)no1	S1P4 antag 30 (no result: S1P3 antagonist) | S1P4 antag conf inactive | S1P1 antagonist inactive
COc1cccc(/C(O)=C2/C(=O)C(=O)NC2c2ccc(OC)cc2OC)c1 (centres undefined)	none (no result: S1P3 antagonist, S1P4 agonist, S1P4 antag)
Cc1ccc(NC(=S)N(Cc2ccco2)C(C)c2cccs2)c(Cl)c1 (centres undefined)	none
Cc1ccc(C(=O)NC(C#N)=C(Cl)Cl)cc1	S1P4 antag 60 | S1P4 antag conf 110 | S1P1 antagonist inactive
COc1ccc(C(=O)N2CCn3c(nnc3C3CC3)C2)cc1Cn1nc(C)cc1C	none (no result: S1P3 antagonist, S1P4 agonist, S1P4 antag, PGE2 EP2 inh)
Cc1ccc(-c2nc(C=Nc3ccc(O)cc3)c(O)o2)cc1	S1P4 antag 31 | S1P4 antag conf 43 | S1P1 antagonist inactive
O=c1[nH]c(SCc2cccc(F)c2)nc2c1CCCC2	none
O=C(C1CCCCC1)N1CCC(c2nc3c(nnn3Cc3ccccc3)c(=O)[nH]2)CC1	none (no result: S1P3 antagonist, S1P4 agonist, S1P4 antag)
Oc1ccc(C2C=C(c3ccc(F)cc3)Nc3ncnn32)cc1 (centres undefined)	S1P4 antag 43 | S1P4 antag conf inactive | S1P1 antagonist inactive
O=C1NC(=O)/C(=C\c2c(OCc3ccccc3)ccc3ccccc23)S1	none (no result: S1P3 antagonist, S1P4 agonist, S1P4 antag)
O=C(Nc1cccc2ccccc12)/C(Cl)=C/c1ccccc1	S1P4 antag 61 (no result: S1P3 antagonist) | S1P4 antag conf 68 | S1P1 antagonist inactive
COc1ccc2[nH]c3c(Cl)ncnc3c2c1	none
Clc1cccc(-c2nc3nc4ccccc4nc3n2Cc2ccccc2)c1	none
O=C1CN(C(=O)Cn2ncc(Cl)c(Cl)c2=O)c2ccccc2N1	S1P4 antag 38 | S1P4 antag conf 117 | S1P1 antagonist 69
CCOC(=O)COc1ccccc1/C=C\[N+](=O)[O-]	S1P4 antag 33, PGE2 EP2 inh 92 | S1P4 antag conf 114 | S1P1 antagonist 72
CC1CCCCN1c1ccc(NC(=O)c2ncoc2-c2ccc(F)cc2)cc1C(N)=O (centres undefined)	none (no result: S1P3 antagonist, S1P4 agonist, S1P4 antag)
COc1ccc(N2CCN(C(=O)CN3CCc4nc(C)[nH]c(=O)c4C3)CC2)cc1	none (no result: S1P3 antagonist, S1P4 agonist, S1P4 antag)
COc1ccc(OC)c(N(CC(=O)N2CCN(Cc3ccc4c(c3)OCO4)CC2)S(C)(=O)=O)c1	none (no result: S1P3 antagonist, S1P4 agonist, S1P4 antag)
O=C(Cn1ncc(Cl)c(Cl)c1=O)c1ccc(Cl)cc1	S1P4 antag 44 (no result: S1P3 antagonist, PGE2 EP2 inh) | S1P4 antag conf 107 | S1P1 antagonist 63
Cc1cc(C)c2c(NCc3ccco3)n[nH]c2n1	none (no result: S1P3 antagonist, S1P4 agonist, S1P4 antag)
CCc1ccc(OCC(=O)NC(NC(=S)Nc2ccc(Cl)cc2)C(Cl)(Cl)Cl)cc1 (centres undefined)	S1P4 antag 42 | S1P4 antag conf inactive | S1P1 antagonist inactive
Cc1ccc(-c2nnc(SCC#N)n2C)cc1	none (no result: S1P3 antagonist, S1P4 agonist, S1P4 antag)
Nc1cccc(-n2nncc2-c2ccc(Cl)cc2)c1	S1P4 antag 32 (no result: S1P3 antagonist) | S1P4 antag conf inactive | S1P1 antagonist inactive
Cc1ccc(S(=O)(=O)c2c(C)cc(C)nc2N2CCCC2)cc1	none
CN1CCC(CCc2cn(CC(=O)N3CCOCC3)c3ccccc23)CC1	none (no result: S1P3 antagonist, S1P4 agonist, S1P4 antag)
CCOc1ccccc1C1CC(c2cccs2)=NN1S(C)(=O)=O (centres undefined)	none
CCN(CC)C(=O)CN1CCN(c2cccc(Cl)c2)CC1	none (no result: S1P3 antagonist, S1P4 agonist, S1P4 antag)
Cc1ccc(NC(=O)CCN2CCCC(C)C2)cc1C (centres undefined)	none (no result: S1P3 antagonist, S1P4 agonist, S1P4 antag)
COc1ccc2c(c1)c(/C=N/Nc1nc3ccccc3[nH]1)c(C)n2C	S1P4 antag 32, PGE2 EP2 inh 49 | S1P4 antag conf inactive | S1P1 antagonist inactive
O=c1c(Cl)c(Cl)cnn1Cc1ccc(F)cc1	S1P4 antag 60 | S1P4 antag conf 105 | S1P1 antagonist inactive
Cc1ccc(NC(=O)C(=O)NCC2CCCO2)cc1 (centres undefined)	S1P4 antag 79 | S1P4 antag conf inactive | S1P1 antagonist inactive
COc1ccc(C(=O)Nc2cccc(-c3nc4ncccc4o3)c2C)cc1	S1P4 antag 33 (no result: S1P3 antagonist) | S1P4 antag conf inactive | S1P1 antagonist inactive
Oc1ccc2ccccc2c1N=Nc1ccccn1	S1P4 antag 50 (no result: S1P3 antagonist) | S1P4 antag conf 78 | S1P1 antagonist 83
COc1ccc(-c2nnc3ccc(SCC(=O)Nc4nccs4)nn23)cc1OC	none
COC(=O)c1cc(=O)n(-c2ccc(F)cc2)c(=Nc2ccc(F)cc2)s1	S1P4 antag 29 | S1P4 antag conf 100 | S1P1 antagonist 76
Cc1ccc(NC(=O)CN(C)C(=O)Cn2ncc(Cl)c(Cl)c2=O)cc1	S1P4 antag 82 | S1P4 antag conf 106 | S1P1 antagonist 79
COc1ccc(CN(C(=O)c2oc3ccccc3c2C)C2CCS(=O)(=O)C2)cc1OC (centres undefined)	S1P4 antag 32 | S1P4 antag conf inactive | S1P1 antagonist inactive
COc1ccc(-c2nc(-c3cccc(C)c3)no2)cc1OC	none
CCOC(=O)C1=C(C)N=C2SC(C(=O)OC)=CC(=O)N2C1c1ccc(OC)cc1 (centres undefined)	S1P4 antag 46 | S1P4 antag conf inactive | S1P1 antagonist inactive
COc1ccc(-c2noc(-c3ccccc3C(=O)Nc3cccnc3)n2)cc1OC	none
CNC(=S)NNC(=O)c1cccnc1	none (no result: S1P3 antagonist, S1P4 agonist, S1P4 antag)
CCOC(=O)COc1cc([N+](=O)[O-])cc2cccnc12	none
CC(C)(C)C(=O)Cn1ncc(Cl)c(Cl)c1=O	S1P4 antag 53 | S1P4 antag conf 78 | S1P1 antagonist inactive
CC12CN3CC(C)(CN(C1)C3c1ccccc1F)C2O (centres undefined)	none (no result: S1P3 antagonist, S1P4 agonist, S1P4 antag)
Cn1nc(-c2ccc(Cl)cc2)nc2c(=O)n(C)c(=O)nc1-2	S1P4 antag 90 (no result: S1P3 antagonist) | S1P4 antag conf 110 | S1P1 antagonist 88
COc1ccc(C2C=C(c3ccc(C)cc3)Nc3ncnn32)cc1 (centres undefined)	S1P4 antag 29 (no result: S1P3 antagonist, PGE2 EP2 inh) | S1P4 antag conf 43 | S1P1 antagonist 44
CN1Cc2c(N3CCOCC3)nc3sc(C(=O)c4ccc(Br)cc4)c(N)c3c2CC1(C)C	S1P4 antag 43 | S1P4 antag conf 57 | S1P1 antagonist 58

Bioassay records (PubChem)
